In PubChem BioAssay (Tox21) one finds Potency and outcome data, which are given here for eleven compounds.

Experiment [1] in a line: qHTS assay to identify small molecule antagonists of the thyroid receptor (TR) signaling pathway (AID 743065). Also: nearly all actives have a fitted effect of over 55% in size. Also: potency is read from the fitted curve at half-maximal effect. In outline:
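Antagonism measured as loss of luciferase signal in GH3 cells stably carrying a TRE-luciferase reporter, co-treated with compound and T3 (1 nM final) for 23.5 h at 37 C. Viability was read in the same well by CellTiter-Fluor.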

For experiment [2], the system named is thyroid hormone receptor (rat, GH3 cells). Nature of the experiment: qHTS assay to identify small molecule agonists of the thyroid receptor (TR) signaling pathway (AID 743066; calls by dose curve).
Experiment [3] in a line: qHTS assay to identify small molecule antagonists of the estrogen receptor alpha (ER-alpha) signaling pathway - cell viability counter screen (AID 743074; calls by dose curve;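 also: HEK293 cells carrying ER-alpha-UAS-bla reporter stimulated with 17beta-estradiol; nearly all actives have a fitted effect of over 45% in size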).
Experiment [4] is described as follows: qHTS assay to identify small molecule antagonists of the estrogen receptor alpha (ER-alpha) signaling pathway using the BG1 cell line - cell viability counter screen (AID 743081).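 Also: compound given together with 17beta-estradiol as the ER stimulus; nearly all actives have a fitted effect of over 45% in size.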 Also: potency is read from the fitted curve at half-maximal effect.
Experiment [5] is described as follows: qHTS assay to identify small molecule that activate the aryl hydrocarbon receptor (AhR) signaling pathway - cell viability counter screen (AID 743086). Also: nearly all actives have a fitted effect of over 45% in size. Also: potency is read from the fitted curve at half-maximal effect. In outline:
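Cytotoxicity counter screen: CellTiter-Fluor signal (30 min, 37 C) in 4000 HepG2 cells/well carrying the DRE-luciferase reporter, following 24 h compound exposure at 37 C.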

A short description of experiment [6]: qHTS assay for small molecule agonists of the antioxidant response element (ARE) signaling pathway - cell viability counter screen (AID 743203; calls by dose curve; also: nearly all actives have a fitted effect of over 55% in size; also: potency is read from the fitted curve at half-maximal effect). In outline:
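CellSensor ARE-bla HepG2 cells, 2,000 per well, rested 5 hrs at 37C/5% CO2, then exposed to compound in DMSO for 16 hrs; viability read as CellTiter-Glo luminescence after 30 min at room temperature, in the reporter wells.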

Experiment [7] in a line: qHTS assay for small molecule activators of the heat shock response signaling pathway - cell viability counter screen (AID 743209). Also: nearly all actives have a fitted effect of over 50% in size. In outline:
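CellSensor HSE-bla HeLa cells, plated overnight at 37 C/5% CO2, were exposed to compounds in DMSO for 5 h at 37 C. Viability was then read in the same wells by CellTiter-Glo luminescence after 30 min at room temperature.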

A short description of experiment [8]: qHTS assay for small molecule activators of the heat shock response signaling pathway (AID 743210; active = well fitted activation curve with a large enough effect in the signal ratio in the repeat runs, with a control signal flat, not every such curve was filed as active; inconclusive = weak or mixed curves; the % refers to the signal ratio;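 also: HeLa cells with beta-lactamase reporter driven by heat shock elements; series mostly up to about 63 µM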). In outline:
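In HSE-bla HeLa cells, 5 h compound incubation (37 C) precedes addition of LiveBLAzer B/G substrate; after 2.5 h at room temperature, fluorescence intensity indicates reporter induction.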

Experiment [9] has as its target Aryl hydrocarbon receptor (Homo sapiens) (UniProt P35869). Nature of the experiment: qHTS assay to identify small molecule that activate the aryl hydrocarbon receptor (AhR) signaling pathway (AID 743085). Also: nearly all actives have a fitted effect of over 15% in size. Also: potency is read from the fitted curve at half-maximal effect.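 As to activation: HG2L7.5c1 human HepG2 liver cells with stably integrated DRE-driven firefly reporter; series mostly up to about 70 µM.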 In outline: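 Luminescence read-out: ONE-Glo reagent, 30 min at room temperature, in HG2L7.5c1 HepG2 reporter cells treated 24 h at 37C. Viability was measured beforehand by CellTiter-Fluor fluorescence after 30 min at 37C.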

The target of experiment [10] is Peroxisome proliferator-activated receptor gamma (Homo sapiens) (UniProt P37231). Nature of the experiment: qHTS assay to identify small molecule agonists of the peroxisome proliferator-activated receptor gamma (PPARg) signaling pathway (AID 743094; active = well fitted activation curve with a large enough effect in the signal ratio in the repeat runs, not every such curve was filed as active; inconclusive = weak or mixed curves, or effect the other way; inactive = no such curve, though single readings can be large or run the other way; the % refers to the signal ratio). In outline:
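GeneBLAzer PPARg UAS-bla HEK293H cells carrying a stably integrated beta-lactamase reporter were pre-incubated 5 h at 37C, then exposed to compounds in DMSO for 17 h at 37C; LiveBLAzer B/G FRET substrate was added for 1 h at room temperature and fluorescence read.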

Experiment [11] shares this target. Nature of the experiment: qHTS assay to identify small molecule antagonists of the peroxisome proliferator-activated receptor gamma (PPARg) signaling pathway (AID 743191; calls by dose curve; also: series mostly up to about 63 µM; nearly all actives have a fitted effect of over 30% in size). In outline:
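Beta-lactamase reporter under UAS control in HEK293H PPARg-bla cells; compound treatment 17 h at 37C. Read-out: fluorescence intensity after 1 h room-temperature incubation with LiveBLAzer B/G FRET substrate.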

A short description of experiment [12]: qHTS assay to identify small molecule antagonists of the peroxisome proliferator-activated receptor gamma (PPARg) signaling pathway - cell viability counter screen (AID 743194). Also: nearly all actives have a fitted effect of over 55% in size. In outline:
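Viability was measured as CellTiter-Glo luminescence in GeneBLAzer PPARg UAS-bla HEK293H cells. These cells had been exposed 17 h at 37 C to compounds together with rosiglitazone at 50 nM final, with the beta-lactamase readout taken in the same wells.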

The nature of experiment [13]: qHTS assay for small molecule agonists of the antioxidant response element (ARE) signaling pathway (AID 743202; active = well fitted activation curve with a large enough effect in the signal ratio in the repeat runs, not every such curve was filed as active; inconclusive = weak or mixed curves, or effect the other way; inactive = no such curve, though single readings can be large or run the other way; the % refers to the signal ratio). In outline:
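An ARE-responsive beta-lactamase gene stably integrated in HepG2 cells serves as reporter. After 5 h plating and 16 h compound incubation at 37 C, fluorescence of the B/G FRET substrate was measured.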

Experiment [14] concerns the target Estrogen receptor (Homo sapiens) (UniProt P03372). Nature of the experiment: qHTS assay to identify small molecule agonists of the estrogen receptor alpha (ER-alpha) signaling pathway (AID 743075; calls by dose curve; also: potency is read from the fitted curve at half-maximal effect).
Experiment [15] has the same target. Kind of experiment: qHTS assay to identify small molecule agonists of the estrogen receptor alpha (ER-alpha) signaling pathway using the BG1 cell line (AID 743079). Also: nearly all actives have a fitted effect of over 20% in size. Also: potency is read from the fitted curve at half-maximal effect.
Experiment [16] is described as follows: qHTS assay to identify small molecule antagonists of the estrogen receptor alpha (ER-alpha) signaling pathway using the BG1 cell line (AID 743080; calls by dose curve;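 also: BG1 cells stimulated with 17beta-estradiol alongside compound; series mostly up to about 70 µM; nearly all actives have a fitted effect of over 25% in size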). In outline: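 Luminescence from a 4×ERE-luciferase reporter in BG1-Luc-4E2 cells served as read-out. Cells, pre-cultured 5 days in stripped-serum phenol-red-free medium, were exposed to compound with 17beta-estradiol co-stimulation for 21.5 h at 37 C.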

For experiment [17], the target named is Aromatase (Homo sapiens) (UniProt P11511). Kind of experiment: qHTS assay to identify aromatase inhibitors (AID 743083). Also: nearly all actives have a fitted effect of over 55% in size. Also: potency is read from the fitted curve at half-maximal effect.
Experiment [18] has as its target Estrogen receptor (Homo sapiens) (UniProt P03372). Kind of experiment: qHTS assay to identify small molecule antagonists of the estrogen receptor alpha (ER-alpha) signaling pathway (AID 743069; active = well fitted curve in the direction sought with a large enough effect in the signal ratio in the repeat runs, not every such curve was filed as active; inconclusive = weak or mixed curves, or effect the other way; inactive = no such curve, though single readings can be large or run the other way; the % refers to the signal ratio). In outline: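 Compound effects are measured against 17beta-estradiol stimulation in HEK293 cells with a UAS-controlled beta-lactamase reporter for ER-alpha. Exposure lasts 18 hr at 37C; LiveBLAzer B/G FRET substrate follows for 2 hr at room temperature.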

Experiment [19] is described as follows: qHTS assay to identify aromatase inhibitors - cell viability counter screen (AID 743084).

The structures appear in SMILES notation. Calls of active or inactive are those of the source. Unless noted, calls follow the shape of the dose curve; as a rule, active = well fitted curve in the direction sought with a large enough effect in the repeat runs; inconclusive = weak or mixed curves; inactive = no such curve, though single readings can be large; an effect the other way counts as inactive or inconclusive.

Sequence of Estrogen receptor (Homo sapiens) (P03372 whole entry, looked up): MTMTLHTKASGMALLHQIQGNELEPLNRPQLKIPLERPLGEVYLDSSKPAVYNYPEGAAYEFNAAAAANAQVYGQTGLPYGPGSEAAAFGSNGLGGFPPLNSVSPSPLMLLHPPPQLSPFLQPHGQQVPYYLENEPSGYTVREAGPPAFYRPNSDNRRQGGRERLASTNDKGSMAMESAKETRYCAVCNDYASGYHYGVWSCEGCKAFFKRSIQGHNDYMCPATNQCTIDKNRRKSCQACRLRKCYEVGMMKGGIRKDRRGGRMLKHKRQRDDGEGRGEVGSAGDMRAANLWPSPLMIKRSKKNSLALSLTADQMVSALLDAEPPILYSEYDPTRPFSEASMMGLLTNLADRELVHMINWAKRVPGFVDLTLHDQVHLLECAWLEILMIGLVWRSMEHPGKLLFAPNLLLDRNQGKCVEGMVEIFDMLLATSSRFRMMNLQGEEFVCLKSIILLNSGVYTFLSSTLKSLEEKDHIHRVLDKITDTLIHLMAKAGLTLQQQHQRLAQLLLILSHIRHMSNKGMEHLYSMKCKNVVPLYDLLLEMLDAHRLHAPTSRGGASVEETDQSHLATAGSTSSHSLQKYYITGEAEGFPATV
Sequence of Aromatase (Homo sapiens) (P11511 whole entry, looked up): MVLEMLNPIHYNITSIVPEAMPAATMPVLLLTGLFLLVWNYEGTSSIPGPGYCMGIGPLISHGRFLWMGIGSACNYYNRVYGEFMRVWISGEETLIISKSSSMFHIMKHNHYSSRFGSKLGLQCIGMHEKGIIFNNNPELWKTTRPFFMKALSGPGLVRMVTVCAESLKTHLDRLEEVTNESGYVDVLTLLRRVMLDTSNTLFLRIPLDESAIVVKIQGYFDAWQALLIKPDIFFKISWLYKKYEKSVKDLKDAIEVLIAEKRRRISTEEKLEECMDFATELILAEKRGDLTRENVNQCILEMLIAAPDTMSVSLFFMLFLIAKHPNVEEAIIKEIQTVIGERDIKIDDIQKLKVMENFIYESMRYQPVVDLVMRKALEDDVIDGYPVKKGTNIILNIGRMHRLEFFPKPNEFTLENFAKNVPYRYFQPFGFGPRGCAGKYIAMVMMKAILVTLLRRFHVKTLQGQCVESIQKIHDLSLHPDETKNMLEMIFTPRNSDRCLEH
Sequence of Peroxisome proliferator-activated receptor gamma (Homo sapiens) (P37231 whole entry, looked up): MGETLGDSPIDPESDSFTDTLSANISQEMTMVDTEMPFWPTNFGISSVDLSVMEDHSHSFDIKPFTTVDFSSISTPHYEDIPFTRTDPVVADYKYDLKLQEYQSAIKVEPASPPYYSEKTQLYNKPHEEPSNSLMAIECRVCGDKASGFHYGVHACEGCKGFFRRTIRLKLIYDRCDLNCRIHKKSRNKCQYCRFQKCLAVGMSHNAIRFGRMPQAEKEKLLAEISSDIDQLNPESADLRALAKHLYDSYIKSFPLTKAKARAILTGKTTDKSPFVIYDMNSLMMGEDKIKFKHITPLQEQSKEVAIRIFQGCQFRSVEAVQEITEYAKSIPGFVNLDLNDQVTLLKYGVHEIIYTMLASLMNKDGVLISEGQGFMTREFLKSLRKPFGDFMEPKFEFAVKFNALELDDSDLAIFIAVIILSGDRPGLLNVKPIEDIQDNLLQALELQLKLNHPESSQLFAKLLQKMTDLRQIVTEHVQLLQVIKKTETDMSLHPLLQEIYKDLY
Sequence of Aryl hydrocarbon receptor (Homo sapiens) (P35869 whole entry, looked up): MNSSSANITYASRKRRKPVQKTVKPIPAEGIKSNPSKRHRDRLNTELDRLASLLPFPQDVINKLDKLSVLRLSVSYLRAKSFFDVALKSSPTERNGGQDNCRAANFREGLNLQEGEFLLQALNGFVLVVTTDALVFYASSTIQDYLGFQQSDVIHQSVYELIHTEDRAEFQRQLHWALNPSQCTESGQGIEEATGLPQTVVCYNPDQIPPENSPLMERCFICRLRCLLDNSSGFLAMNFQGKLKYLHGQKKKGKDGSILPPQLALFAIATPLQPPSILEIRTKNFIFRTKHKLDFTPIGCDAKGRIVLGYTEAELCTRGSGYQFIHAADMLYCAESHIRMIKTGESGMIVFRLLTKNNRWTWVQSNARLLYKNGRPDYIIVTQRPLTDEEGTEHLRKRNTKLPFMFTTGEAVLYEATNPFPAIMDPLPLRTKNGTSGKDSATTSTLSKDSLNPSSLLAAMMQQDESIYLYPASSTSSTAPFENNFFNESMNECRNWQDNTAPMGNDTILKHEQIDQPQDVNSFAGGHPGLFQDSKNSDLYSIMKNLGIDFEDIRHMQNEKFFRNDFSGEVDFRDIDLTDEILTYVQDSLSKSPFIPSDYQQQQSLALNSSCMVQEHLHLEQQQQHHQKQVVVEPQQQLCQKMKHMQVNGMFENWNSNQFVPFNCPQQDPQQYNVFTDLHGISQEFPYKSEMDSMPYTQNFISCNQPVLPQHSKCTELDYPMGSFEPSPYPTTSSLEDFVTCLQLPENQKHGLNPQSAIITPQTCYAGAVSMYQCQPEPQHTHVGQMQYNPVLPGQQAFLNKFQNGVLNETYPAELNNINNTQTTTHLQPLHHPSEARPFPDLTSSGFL

On to `COc1cccc(OC)c1C(=O)O`, for which the Potency entry in experiment [1], in experiment [3], in experiment [4], in experiment [5], in experiment [6] and in [7] was “inactive” in each case. The Potency result in experiment [8] was “inactive”. Moreover, the call in experiment [2] was inactive.
In the case of `C=CCCC(=O)/C=C/C1C(C)=CCCC1(C)C` (stereo not given), the Potency in [1] was 61.1 µM (active). In addition, the outcome in experiment [2] was inactive. The Potency entry in [3], in [4], in experiment [9], in [10], in [11] and in experiment [12] was “inactive” in each case. For the same compound, the Potency result in experiment [13], in [7] and in experiment [8] was “inactive” in each case.
As for `C#C[C@]1(OC(C)=O)CC[C@H]2[C@@H]3CCC4=C/C(=N/O)CC[C@@H]4[C@H]3CC[C@@]21CC`, the Potency in experiment [1] is 21.1 µM (active); in [14], 0.952 µM [inconclusive] (active); in experiment [15], 0.106 µM (active); in experiment [17] it was 23.7 µM (active); in experiment [6], 29.8 µM (active). For the same compound, the Potency entry in experiment [3], in [16], in experiment [4] and in experiment [9] was “inactive” each time.
With `O=S(=O)(O)c1ccc(Nc2nc(Nc3ccc(/C=C/c4ccc(Nc5nc(Nc6ccc(S(=O)(=O)O)cc6)nc(N(CCO)CCO)n5)cc4S(=O)(=O)O)c(S(=O)(=O)O)c3)nc(N(CCO)CCO)n2)cc1`, the Potency result in [1], in experiment [15], in experiment [16], in experiment [17], in experiment [9] and in experiment [12] was “inactive” throughout. The Potency result in experiment [6] and in [7] was “inactive” each time. Also, the outcome in [2] was inactive.
Regarding `OC1CCC(C2CCCCC2)CC1` (stereo not given), the Potency result in experiment [1], in [18], in [3], in [14], in experiment [16] and in experiment [4] was “inactive” throughout. Also, the Potency result in experiment [17], in [19], in experiment [9], in [5], in [10] and in [12] was “inactive” throughout. Moreover, the Potency entry in experiment [6], in experiment [7] and in [8] was “inactive” throughout. Further, in [2], the compound was called inactive.
For the compound `O=C(O)CCN(C1(C(=O)NO)CCCC1)S(=O)(=O)c1ccc(Oc2ccc(F)cc2)cc1`, the Potency result in [1], in [3], in experiment [4], in [17], in [19] and in [10] was “inactive” in each case. The Potency result in experiment [6], in experiment [7] and in experiment [8] was “inactive” in each case. In addition, the call in experiment [2] was inactive.
As for `O=c1[nH]c2ccccc2n1CCCN1CCN(C(c2ccccc2)c2ccccc2)CC1`, the results for the Potency in experiment [1], in experiment [5] and in [6] were 23.7 µM (active), 26.6 µM (active) and 29.8 µM (active), respectively. In addition, the result in [2] was inactive. The Potency result in experiment [3], in experiment [17], in experiment [19], in experiment [12] and in [7] was “inactive” each time.
As to `COc1ccc(NC(=O)CC(C)=O)cc1`, the Potency result in experiment [1], in [3], in experiment [4], in experiment [17], in [19] and in [10] was “inactive” in each case. The Potency result in [11], in [12], in [6] and in [7] was “inactive” each time. For the same compound, in experiment [2], the call was inactive.
For the compound `C1CCC(SSC2CCCCC2)CC1`, the Potency entry in experiment [1], in [18], in experiment [14], in experiment [15], in experiment [16] and in experiment [4] was “inactive” throughout. Also, the Potency entry in experiment [17], in experiment [19], in experiment [9], in experiment [5], in [11] and in experiment [12] was “inactive” in each case. Also, the Potency result in experiment [6], in experiment [7] and in experiment [8] was “inactive” throughout. For the same compound, the call in experiment [2] was inactive.
On to `CC(C)=CCC1=C(O)c2ccccc2C(=O)C1=O`, for which the figures for the Potency in experiment [1], in experiment [4] and in experiment [9] were 0.171 µM (active), 54.2 µM (active) and 54.2 µM (active), respectively. In addition, in experiment [2], the compound was classed as inactive. Besides, the Potency entry in experiment [17], in [12] and in [7] was “inactive” throughout.
Take `OCC(F)(F)F`: the Potency entry in [1], in experiment [3], in experiment [4], in [17], in experiment [19] and in experiment [9] was “inactive” each time. In addition, the Potency entry in [5], in [10], in experiment [11], in [12], in [6] and in [7] was “inactive” each time. Further, the Potency entry in experiment [8] was “inactive”. Besides, the compound was classed as inactive in experiment [2].
